From PubChem BioAssay
Hits are enriched below; roughly 2.9% of the tested compounds scored in any of these assays.
HEK293 viab: cell viability loss counter-screen | Potency, µM (titrated, usually from 57.1 µM), for the others: top-dose activity change, negative = cytotoxicity, hits mostly cytotoxic | HEK-293-SNCA-luc viability, GF-AFC fluorescence, 24 h | 150,000 compounds, 0.12% hits;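 note: potency is the fitted concentration of half-maximal effect; 0% = DMSO-treated cells and -100% = medium-only wells without cells; nearly all actives have a fitted effect of over 30% in size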
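HEK-293-SNCA-luc cells (1500/well) plated 24 h, then exposed 24 h to a dilution series; GF-AFC added 30 min at 37C, fluorescence 405/540 nm; normalised to medium-only and DMSO wells, Hill fit.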
IP6K1 inh: blocks human inositol hexakisphosphate kinase 1 | activity change, % (series mostly up to about 58 µM) | IP6K1 kinase, ADP-Glo luminescence, 2 h; stronger effect = lower value | Q92551 | 140,000 compounds, 0.81% hits | AID 1645851; in the data active = activity change below about -25%; note: % is set by controls: 0 for no effect and ±100 for the full control effect
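ADP-Glo luminescence measures ADP made by human IP6K1 during a 2 h RT reaction with ATP/IP6 (mix at 1.3 mM/130 uM); top library doses 57.5 and 19.1 uM final.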
KDM5B inh: KDM5B demethylase inhibition; KDM5B demethylase, FDH-coupled NADH fluorescence (FDH is formaldehyde dehydrogenase); Potency, µM (highest dose often 57.7 µM), actives largely listed as inhibitors; 220,000 compounds, 2.6% hits; note: potency is the fitted concentration of half-maximal effect; 0% is about no effect; nearly all actives have a fitted effect of over 70% in size
Target sequence (Q9UGL1 whole entry, looked up): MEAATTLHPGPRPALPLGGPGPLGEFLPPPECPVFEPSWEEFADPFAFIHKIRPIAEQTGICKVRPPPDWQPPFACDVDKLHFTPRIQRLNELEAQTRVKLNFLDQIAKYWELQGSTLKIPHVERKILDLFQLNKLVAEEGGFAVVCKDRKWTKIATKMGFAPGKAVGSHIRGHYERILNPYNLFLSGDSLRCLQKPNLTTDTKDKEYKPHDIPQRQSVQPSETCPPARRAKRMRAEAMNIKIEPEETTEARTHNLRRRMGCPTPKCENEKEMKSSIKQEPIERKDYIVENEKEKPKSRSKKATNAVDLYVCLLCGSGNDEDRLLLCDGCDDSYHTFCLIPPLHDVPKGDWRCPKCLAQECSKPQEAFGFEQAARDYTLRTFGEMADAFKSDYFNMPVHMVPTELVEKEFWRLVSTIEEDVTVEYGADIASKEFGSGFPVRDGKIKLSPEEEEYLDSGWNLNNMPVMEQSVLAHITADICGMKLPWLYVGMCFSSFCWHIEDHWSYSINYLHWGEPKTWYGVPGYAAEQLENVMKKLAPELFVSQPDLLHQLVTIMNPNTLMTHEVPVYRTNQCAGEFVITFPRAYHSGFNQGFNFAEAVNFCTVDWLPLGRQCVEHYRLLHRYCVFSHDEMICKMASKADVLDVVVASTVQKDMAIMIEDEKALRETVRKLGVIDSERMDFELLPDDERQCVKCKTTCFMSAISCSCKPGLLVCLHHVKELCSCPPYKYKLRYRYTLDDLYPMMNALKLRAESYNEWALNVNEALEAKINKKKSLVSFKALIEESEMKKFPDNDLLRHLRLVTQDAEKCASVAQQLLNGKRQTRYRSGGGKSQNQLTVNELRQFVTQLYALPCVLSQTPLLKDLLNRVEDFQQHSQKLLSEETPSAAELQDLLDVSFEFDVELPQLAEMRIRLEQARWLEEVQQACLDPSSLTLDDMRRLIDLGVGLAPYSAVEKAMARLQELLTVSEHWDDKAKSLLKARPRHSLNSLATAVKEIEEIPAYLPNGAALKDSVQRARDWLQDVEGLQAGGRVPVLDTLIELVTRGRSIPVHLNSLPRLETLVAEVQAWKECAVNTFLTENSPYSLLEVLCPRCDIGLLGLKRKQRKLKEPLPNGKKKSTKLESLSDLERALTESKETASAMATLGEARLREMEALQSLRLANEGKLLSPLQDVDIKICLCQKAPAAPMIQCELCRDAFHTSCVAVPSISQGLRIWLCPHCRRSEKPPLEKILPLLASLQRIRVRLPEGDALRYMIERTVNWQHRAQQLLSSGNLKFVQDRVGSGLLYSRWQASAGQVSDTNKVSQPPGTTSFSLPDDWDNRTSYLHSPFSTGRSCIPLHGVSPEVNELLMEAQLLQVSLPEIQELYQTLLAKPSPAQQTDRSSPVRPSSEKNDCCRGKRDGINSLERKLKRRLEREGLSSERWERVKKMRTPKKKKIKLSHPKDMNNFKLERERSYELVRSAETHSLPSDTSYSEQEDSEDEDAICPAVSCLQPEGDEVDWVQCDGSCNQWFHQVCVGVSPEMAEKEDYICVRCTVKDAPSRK
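Compound dilutions met 200 nM (final) KDM5BΔAP for 10 min at room temperature before substrate addition. The substrate mix held 12.5 µM H3K4me3 with cofactors 25 µM α-ketoglutarate and 50 µM Fe²⁺. NADH signal gain over 30 min defined activity.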
SNCA expr inh: SNCA gene expression inhibition; AID 1671194; 140,000 compounds, 0.17% hits; Potency, µM (highest dose often 57.2 µM), without a hit: at the top dose activity change, negative = inhibition, usual class: inhibitors; HEK-293 SNCA-luciferase knock-in, luminescence, 24 h;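 note: potency is the fitted concentration of half-maximal effect; plate controls were DMSO cells for no effect and cell-free wells for full effect; nearly all actives have a fitted effect of over 45% in size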
* hit, by the source's call; i = inactive; ? = inconclusive; / = no result shown; [ ] = dose if it differs, or a comment. Unless noted, calls come from the whole dose curve; as a rule, active = well fitted curve in the direction sought with a large enough effect; inconclusive = small, poorly fitted or top-dose-only effect, or another doubt; inactive = no such curve, though single readings can be large; an effect the other way counts as inactive or inconclusive.

SMILES	HEK293 viab	IP6K1 inh	KDM5B inh	SNCA expr inh
COc1ccc(NC(=O)c2cc3c(N(C)Cc4ccccc4)nc(C)cn3n2)cc1OC	?	0.0	31.6µM*	1.7%
O=C(O)CCC(=O)N[C@H]1CCN2C(=O)c3cc(-c4ccc(Cl)cc4)ccc3NC(=O)[C@H]12	1.9%[87.6 µM]	-11.6	31.6µM*	-21.7%[87.6 µM]
O=c1[nH]c(=O)n(-c2ccc(F)cc2)c2c1CN(C1CCCCC1)CN2	/	/	i	/
COc1ccc(-c2ccc3nnc(CNC(=O)c4ccccc4Cl)n3n2)cc1	-3.8%	3.8	28.2µM*	-14.0%
O=C(NC1CC(c2nnc(CO)n2C2CC2)C1)c1cccn2cnnc12 (centres undefined)	-4.9%	7.8	28.2µM*	12.6%
N#Cc1ccc(CN2CCC(c3nc4ccc(F)cc4c(=O)[nH]3)CC2)cc1	-2.9%	-3.2	i	0.3%
COc1ccc(C(CC(=O)N(C)C)c2ccccc2)cc1 (centres undefined)	-2.1%	15.2	i	-26.2%
CCc1[nH]c2c(CNC(=O)C(C)O)cc(C)cc2c1C (centres undefined)	2.9%	-1.3	31.6µM*	10.2%
CN[C@@H]1C[C@H]2O[C@@](C)([C@H]1OC)n1c3ccccc3c3c4c(c5c6ccccc6n2c5c31)C(=O)N[C@H]4O	?	/	/	4.29µM*
COc1ccccc1N1CCN(C(=O)c2noc(-c3ccc(C)cc3)n2)CC1	-0.9%	-11.1	i	-17.9%
CC(c1ccc(F)cc1)N1Cc2cc(NC(=O)c3cccs3)ccc2OCC1=O (centres undefined)	-17.8%	9.7	?	19.5%
CC1(C(=O)N2CCC(c3ccccc3)CC2)COCc2cnc(Nc3ccccc3)nc21 (centres undefined)	?	-1.5	?	?
Cc1cn2nc(C(=O)NCc3ccc(C(F)(F)F)cc3)cc2c(N2CCSCC2)n1	4.2%	0.0	28.2µM*	-1.8%
Cc1oc(C(O)c2ccccc2F)nc1C(=O)Nc1ccccc1C(N)=O (centres undefined)	-15.7%[87.6 µM]	14.2	35.5µM*	6.0%[87.6 µM]
Cc1cc2c(-c3cccc(CO)c3)nc(-c3c(C)noc3C)cc2[nH]1	-18.2%[87.6 µM]	-23.6	i	69.5%[87.6 µM]
COc1ccccc1-c1ccnc(N[C@H]2CO[C@H]3[C@@H]2OC[C@@H]3NC(=O)COc2ccccc2)n1	6.0%	-4.3	22.4µM*	20.2%
O=C(c1cccs1)N1CCN(c2nnc3ccccn23)CC1	4.4%	19.1	22.4µM*	-9.1%
COCCCNC(=O)CNC(=O)c1ccc(-c2cnc3ccccc3c2)cc1	/	28.0	/	/
CCCCNC(=O)c1cc(-c2ccccc2)nc2ccccc12	/	/	i	/
COCc1nc2nc(-c3ccccc3)c(-c3ccc([S+](C)(=O)[O-])cc3)cc2n1C	4.8%[87.6 µM]	8.8	35.5µM*	-3.2%[87.6 µM]
C=CCNC(=O)c1cnn2ncccc12	1.2%[87.6 µM]	9.1	31.6µM*	101.3%[87.6 µM]
Cc1cc(NCCN2CCNC2=O)n2nc(C)cc2n1	3.9%	3.5	17.8µM*	12.2%
CCSc1nc2c(c(=O)n(C)c(=O)n2C)n1Cc1ccccc1Cl	/	/	i	/
COc1ccc(CN2CC3(CCN(C(=O)c4cc(C)nn4C)CC3)C2=O)cc1	6.8%	0.0	/	1.1%
CCCOc1nccnc1NC1CCN(S(=O)(=O)C2CC2)CC1	11.2%	-3.2	15.8µM*	?
SMILES	HEK293 viab	IP6K1 inh	KDM5B inh	SNCA expr inh
CC(NS(=O)(=O)c1ccc(F)cc1)C(=O)Nc1ccccc1 (centres undefined)	/	/	i	/
CN1CCN(C(=O)N2Cc3ccccc3OC3(CCN(C(=O)N(C)C)CC3)C2)CC1	1.4%	17.4	i	-15.6%
CN(Cc1cc(C2CC2)n[nH]1)c1cc(C2CC(N)C2)nc(N)n1 (centres undefined)	-7.3%	9.5	?	-29.2%
O=C(CCc1nc2ccccc2[nH]c1=O)N1CCN(CCn2cncn2)CC1	-7.6%	31.9	17.8µM*	-4.3%
O=C(Cc1cccs1)NCc1nnc2ccc(-c3ccccc3)nn12	8.5%	31.9	i	2.7%
Clc1ccccc1-c1ncc[nH]1	3.4%[87.6 µM]	-7.8	i	-3.7%[87.6 µM]
Cc1noc2c(-c3ccsc3)cc(-c3cccnc3)nc12	7.2%[87.6 µM]	-8.7	?	-16.4%[87.6 µM]
O=C(NCc1ccc2c(c1)OCO2)c1nc(-c2cccnc2)c2cnccn12	3.4%	0.7	28.2µM*	1.7%
Cc1ccc(C2Cn3cnc(C(=O)N4CCC(C(=O)NCc5ccccc5C)CC4)c3CO2)cc1 (centres undefined)	2.3%	6.7	i	10.3%
COc1cc(=O)n2c(c1C(=O)NCc1cccc(C(F)(F)F)c1)CCCC2	1.1%	15.1	i	-0.7%
COc1ccc(-c2cc3c(=O)n(CCNC(=O)c4cccc5[nH]ccc45)ccn3n2)cc1	-14.0%	-6.3	22.4µM*	76.5%
CN(C)Cc1ccc2c(c1)c(OC(C)(C)C(=O)NC1CC1)nn2Cc1ccccc1	-9.6%[87.6 µM]	3.6	35.5µM*	3.4%[87.6 µM]
Cc1nc(Cc2nn3c(-c4ccc(F)cc4)nnc3s2)cs1	/	/	i	/
Cc1cc(C)cc(NC(=O)C2CCCCC2)c1	/	/	i	/
O=C(Cc1ccccc1Cl)NCc1nnc2ccc(-c3ccccc3)nn12	-5.1%	13.6	11.2µM*	-29.2%
O=C(NCc1nnc2ccc(-c3ccccc3)nn12)c1ccc(F)cc1Cl	-12.2%	-5.0	28.2µM*	0.6%
CC(NC(CCc1ccccc1)C(=O)O)C(=O)N1C(=O)N(C)CC1C(=O)O (centres undefined)	7.0%[23.9 µM]	-3.6	/	10.6%[25.6 µM]
CCC(C)Nc1ccc2nncn2n1 (centres undefined)	10.1%	0.8	28.2µM*	11.2%
Cc1nc(C)n(CCCNc2nccc(-c3ccccn3)n2)n1	3.8%	-0.3	22.4µM*	-24.1%
O=C(NCc1cccs1)c1nc(-c2cccnc2)c2cnccn12	5.3%	0.0	25.1µM*	-22.2%
OC[C@@H]1CNC[C@H]1C1CCN(C2CCOCC2)CC1	-0.2%[12.5 µM]	-11.3	i	5.6%
Cc1cccc(-c2ocnc2C(=O)Nc2cccc(Cl)c2C)c1	/	/	i	/
Cc1ccc(C(=O)N2CCC3(CC2)N=C(c2ccc(C)cc2)NO3)cc1	-0.7%	-19.0	i	26.4%
CCn1cc(-c2cc3c(cn2)CN(Cc2ccncc2)CCN3)cn1	2.1%[87.6 µM]	-19.3	31.6µM*	-8.3%[87.6 µM]
COc1ccc(C)cc1NC(=O)N1CCCC2(C1)Nc1cccnc1NC2=NC1CCCC1 (centres undefined)	?	3.7	28.2µM*	?
Cc1cn2nc(C(=O)NCc3cccnc3)cc2c(N2CCCC2)n1	6.3%	-14.2	i	-20.5%
O=C(NCc1ccoc1)c1ccc2nc(-c3ccc(F)cc3)cn2c1	-2.1%	-5.7	25.1µM*	46.2%
